Active and inactive are the calls of the source.
What was measured:
[1] = small molecules captured by biotinylated probe aFSTL3 – biochemical, small-molecule microarray, fluorescence 635/667, stem cell growth factor project, primary screen (AID 1064); conditions: higher = more signal;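 further: measures binding of the biotinylated anti-FSTL3 antibody to printed compounds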
[2] = binders from COS7 lysate, DM2A8 probe, primary screen, torsin A project, cell lysate, small-molecule microarray, fluorescence 635/667 (AID 1065); conditions: higher = more signal, COS7 lysate expressing mutant human TOR1A
[3] = small molecules captured by biotinylated probe aFGF2 – biochemical, small-molecule microarray, fluorescence 635/667, stem cell growth factor project, primary screen (AID 1067); conditions: higher = more signal;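 further: measures binding of biotinylated aFGF2 protein to printed compounds on slides; z-score merges feature fluorescence and signal-to-noise across triplicate slides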
[4] = small molecules captured by biotinylated probe aFGF10 – biochemical, small-molecule microarray, fluorescence 635/667, stem cell growth factor project, primary screen (AID 1071); conditions: higher = more signal;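 further: score merges 667 nm spot intensity and signal to noise from triplicate slides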
[5] = target: Neurogenic locus notch homolog protein 2 (Homo sapiens) (UniProt Q04721); experiment: small molecules binding Notch2 protein – biochemical, small-molecule microarray, 635 nm fluorescence, stem cell growth factors, primary screen (AID 1073); conditions: higher = more signal
[6] = target: Pro-neuregulin-1, membrane-bound isoform (Homo sapiens) (UniProt Q02297); experiment: small molecules binding neuregulin-1 protein – biochemical, small-molecule microarray, fluorescence 635/667, psychiatric disease protein project, primary screen (AID 1075); conditions: NRG1 binding, 635 nm fluorescence, higher = more signal;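 further: score combines 667 nm spot fluorescence with signal to noise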
Pro-neuregulin-1, membrane-bound isoform (Homo sapiens), sequence (Q02297 whole entry, looked up, the tested form may be a part, canonical isoform): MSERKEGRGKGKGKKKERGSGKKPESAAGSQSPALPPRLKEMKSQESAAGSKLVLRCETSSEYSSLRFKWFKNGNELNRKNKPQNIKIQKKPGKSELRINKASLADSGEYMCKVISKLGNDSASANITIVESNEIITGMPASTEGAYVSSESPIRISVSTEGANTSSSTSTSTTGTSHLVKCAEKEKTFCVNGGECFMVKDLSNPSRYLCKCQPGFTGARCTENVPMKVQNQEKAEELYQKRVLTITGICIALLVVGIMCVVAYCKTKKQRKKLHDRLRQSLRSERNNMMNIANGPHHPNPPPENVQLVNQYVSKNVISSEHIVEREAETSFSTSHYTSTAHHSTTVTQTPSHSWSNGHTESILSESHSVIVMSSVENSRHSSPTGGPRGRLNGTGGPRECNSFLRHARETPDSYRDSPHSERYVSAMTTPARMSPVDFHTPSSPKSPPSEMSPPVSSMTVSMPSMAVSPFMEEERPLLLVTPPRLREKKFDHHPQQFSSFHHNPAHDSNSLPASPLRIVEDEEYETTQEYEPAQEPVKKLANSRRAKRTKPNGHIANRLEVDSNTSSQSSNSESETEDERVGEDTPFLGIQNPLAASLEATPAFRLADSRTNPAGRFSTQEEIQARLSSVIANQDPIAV

[7] = test system: Neuregulin-1 EGF-like domain; experiment: small molecules binding NRG1 EGF domain – biochemical, small-molecule microarray, 635 nm fluorescence, primary screen (AID 1081); conditions: higher = more signal;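 further: binding of the protein to compounds printed on small-molecule microarray slides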
[8] = FRG1 expression reporter modulators in myotubes – cell-based, C2C12 myotubes, firefly/Renilla luciferase, luminescence, FRG1 inhibition for FSHD, primary screen (AID 1084); conditions: FRG1 promoter luciferase, higher = more signal, called active from +8 up or from −8 down
[9] = small molecules captured by biotinylated probe aFST – biochemical, small-molecule microarray, fluorescence 635/667, stem cell growth factor project, primary screen (AID 1086); conditions: higher = more signal;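 further: score merges 667 nm fluorescence with signal-to-noise of each printed compound spot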
[10] = binders of probe aHhip on microarray, primary screen, stem cell growth factor project, biochemical, small-molecule microarray, fluorescence 635/667 (AID 1087); conditions: higher = more signal;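 further: score merges spot fluorescence at 667nm with spot signal to noise ratio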
[11] = test system: PRMT1 (protein arginine N-methyltransferase 1); experiment: small molecules binding arginine methyltransferase PRMT1 – biochemical, small-molecule microarray, 635 nm fluorescence, primary screen (AID 1088); conditions: higher = more signal;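 further: binding of Prmt1 protein to compounds spotted on small-molecule microarray slides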
[12] = growth effects on S. cerevisiae YJM789 – YJM789 clinical isolate, OD600, 24 h, basal, primary screen (AID 1089); conditions: higher = more signal, called active from +8 up or from −8 down;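 further: growth of clinical yeast isolate S. cerevisiae YJM 789 seeded 1000 cells per well; test concentration not given here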
[13] = S. pombe growth modifiers, basal conditions – strain 972, OD600, 24 h, no modulator, primary screen (AID 1090);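 further: basal condition with compound alone and no growth modifier present; test concentration not given here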; conditions: S. pombe 972 growth, higher = more signal, called active from +8 up or from −8 down
[14] = budding yeast growth modifiers under rapamycin – strain BY4716, OD600, 96 h, primary screen (AID 1091); further: test concentration not given here; conditions: S. cerevisiae BY4716 + rapamycin, higher = more signal, called active from +8 up or from −8 down
[15] = target: Torsin-1A-interacting protein 2 (Homo sapiens) (UniProt Q8NFQ8); experiment: small molecules binding lysate-expressed LULL1 – cell lysate, human LULL1 lysate, 635/667 nm fluorescence, primary screen (AID 1092); conditions: small-molecule microarray, hLULL1 lysate binding, 635 nm fluorescence; higher = more signal;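 further: probe is lysate of COS7 cells overexpressing human LULL1; score merges per-feature 667 nm fluorescence with signal-to-noise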
Torsin-1A-interacting protein 2 (Homo sapiens), sequence (Q8NFQ8 whole entry, looked up): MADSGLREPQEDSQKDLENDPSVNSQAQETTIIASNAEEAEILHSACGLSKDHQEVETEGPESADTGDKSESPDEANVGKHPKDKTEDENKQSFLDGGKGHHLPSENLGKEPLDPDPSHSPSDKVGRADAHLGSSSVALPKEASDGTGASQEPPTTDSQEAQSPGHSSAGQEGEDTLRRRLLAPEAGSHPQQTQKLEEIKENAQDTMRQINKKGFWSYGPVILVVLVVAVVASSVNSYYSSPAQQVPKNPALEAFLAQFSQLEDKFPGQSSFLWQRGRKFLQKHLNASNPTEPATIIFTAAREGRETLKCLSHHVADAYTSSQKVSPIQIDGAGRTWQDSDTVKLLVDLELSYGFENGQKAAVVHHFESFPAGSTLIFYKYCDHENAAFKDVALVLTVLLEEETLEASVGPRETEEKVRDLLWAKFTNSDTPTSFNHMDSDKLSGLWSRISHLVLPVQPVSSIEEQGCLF

[16] = optical density change of DRC41 E. coli – strain DRC41, OD650, 24 h, E. coli filamentation project, primary screen (AID 1093);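 further: MC1000 strain lacking acrAB efflux and sulA so SOS filamentation is blocked; test concentration not given here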; conditions: E. coli DRC41 growth, higher = more signal, called active from +8 up or from −8 down
[17] = probe aLefty2 binding to arrayed compounds – biochemical, biotinylated probe, 635/667 nm fluorescence, primary screen (AID 1094); conditions: small-molecule microarray, higher = more signal;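 further: score merges spot fluorescence near 667 nm with spot signal-to-noise ratio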
[18] = test system: Noggin (protein binding on small-molecule microarray); experiment: small molecules binding Noggin protein – biochemical, 635/667 nm fluorescence, primary screen (AID 1095); conditions: 635 nm fluorescence, higher = more signal;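 further: score merges 667 nm feature fluorescence with signal to noise over triplicate slides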
[19] = target: Neurogenic locus notch homolog protein 3 (Homo sapiens) (UniProt Q9UM47); experiment: small molecules binding NOTCH3 protein – biochemical, 635/667 nm fluorescence, primary screen (AID 1096); conditions: small-molecule microarray, 635 nm fluorescence, higher = more signal
Neurogenic locus notch homolog protein 3 (Homo sapiens), sequence (Q9UM47 whole entry, looked up): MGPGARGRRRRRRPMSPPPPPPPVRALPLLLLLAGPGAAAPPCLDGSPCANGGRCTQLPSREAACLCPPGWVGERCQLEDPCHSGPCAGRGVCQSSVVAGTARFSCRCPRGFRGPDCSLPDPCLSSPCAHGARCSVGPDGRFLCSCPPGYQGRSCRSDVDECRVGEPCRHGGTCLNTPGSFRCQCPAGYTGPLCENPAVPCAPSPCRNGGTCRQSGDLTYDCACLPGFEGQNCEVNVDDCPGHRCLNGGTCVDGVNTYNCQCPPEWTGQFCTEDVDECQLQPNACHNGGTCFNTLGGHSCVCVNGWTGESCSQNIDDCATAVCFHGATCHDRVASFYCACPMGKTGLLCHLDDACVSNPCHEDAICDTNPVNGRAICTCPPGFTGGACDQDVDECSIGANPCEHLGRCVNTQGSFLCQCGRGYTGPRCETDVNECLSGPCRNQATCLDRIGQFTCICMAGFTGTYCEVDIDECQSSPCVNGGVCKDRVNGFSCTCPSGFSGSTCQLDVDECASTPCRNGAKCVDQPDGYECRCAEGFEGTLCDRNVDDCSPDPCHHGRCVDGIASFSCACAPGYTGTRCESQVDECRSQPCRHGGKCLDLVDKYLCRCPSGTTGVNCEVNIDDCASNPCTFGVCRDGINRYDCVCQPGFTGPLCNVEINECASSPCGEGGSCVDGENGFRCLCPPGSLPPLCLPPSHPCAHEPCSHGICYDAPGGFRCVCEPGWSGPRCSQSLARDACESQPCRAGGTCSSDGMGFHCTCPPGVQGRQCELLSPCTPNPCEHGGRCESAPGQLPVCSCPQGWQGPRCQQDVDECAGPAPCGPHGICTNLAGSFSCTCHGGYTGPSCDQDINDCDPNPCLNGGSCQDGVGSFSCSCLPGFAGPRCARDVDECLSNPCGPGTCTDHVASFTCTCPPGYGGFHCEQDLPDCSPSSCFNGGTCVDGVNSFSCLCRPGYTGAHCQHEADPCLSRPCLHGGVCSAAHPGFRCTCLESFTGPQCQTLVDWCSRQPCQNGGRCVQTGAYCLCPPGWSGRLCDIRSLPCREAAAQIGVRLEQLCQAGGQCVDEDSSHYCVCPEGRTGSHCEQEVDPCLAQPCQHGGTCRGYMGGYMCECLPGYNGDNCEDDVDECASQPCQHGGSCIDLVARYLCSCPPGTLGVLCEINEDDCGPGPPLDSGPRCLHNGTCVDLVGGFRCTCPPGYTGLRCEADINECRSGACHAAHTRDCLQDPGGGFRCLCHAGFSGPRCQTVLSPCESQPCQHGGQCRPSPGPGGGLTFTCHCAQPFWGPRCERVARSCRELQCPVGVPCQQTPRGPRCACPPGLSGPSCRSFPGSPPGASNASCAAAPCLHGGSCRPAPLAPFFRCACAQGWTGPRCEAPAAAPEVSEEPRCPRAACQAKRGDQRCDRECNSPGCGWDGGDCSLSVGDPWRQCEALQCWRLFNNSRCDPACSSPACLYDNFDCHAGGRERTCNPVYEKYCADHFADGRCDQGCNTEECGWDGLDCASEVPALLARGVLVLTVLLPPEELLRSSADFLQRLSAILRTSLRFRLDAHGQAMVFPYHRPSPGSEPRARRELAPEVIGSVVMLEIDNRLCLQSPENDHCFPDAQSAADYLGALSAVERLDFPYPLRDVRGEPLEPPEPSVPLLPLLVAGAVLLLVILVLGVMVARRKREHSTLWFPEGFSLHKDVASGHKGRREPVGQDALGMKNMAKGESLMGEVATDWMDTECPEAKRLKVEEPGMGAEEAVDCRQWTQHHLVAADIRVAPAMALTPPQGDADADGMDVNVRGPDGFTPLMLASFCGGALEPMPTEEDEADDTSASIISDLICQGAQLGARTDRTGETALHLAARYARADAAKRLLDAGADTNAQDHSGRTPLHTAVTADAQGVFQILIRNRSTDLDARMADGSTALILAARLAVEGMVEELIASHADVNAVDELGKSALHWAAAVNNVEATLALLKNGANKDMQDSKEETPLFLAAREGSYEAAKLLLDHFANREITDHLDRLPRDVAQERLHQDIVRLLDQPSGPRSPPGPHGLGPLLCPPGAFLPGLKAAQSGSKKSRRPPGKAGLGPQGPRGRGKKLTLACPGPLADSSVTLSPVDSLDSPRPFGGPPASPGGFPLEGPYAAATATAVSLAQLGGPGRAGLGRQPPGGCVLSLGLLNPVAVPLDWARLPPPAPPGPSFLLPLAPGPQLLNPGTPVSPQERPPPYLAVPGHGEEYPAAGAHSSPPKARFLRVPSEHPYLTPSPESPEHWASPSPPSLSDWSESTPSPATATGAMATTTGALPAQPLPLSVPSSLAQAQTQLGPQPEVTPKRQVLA

[20] = probe aEGFR binding to arrayed compounds – biochemical, biotinylated probe, 635/667 nm fluorescence, primary screen (AID 1097); conditions: small-molecule microarray, higher = more signal;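 further: probe is a biotinylated anti-EGFR antibody binding compounds printed on slides; score combines fluorescence near 667 nm and signal to noise of each spot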

Row | Structure (SMILES) | composite z-score [1] | composite z-score [2] | composite z-score [3] | composite z-score [4] | composite z-score [5] | composite z-score [6] | composite z-score [7] | z-score [8] | composite z-score [9] | composite z-score [10] | composite z-score [11] | z-score [12] | z-score [13] | z-score [14] | composite z-score [15] | z-score [16] | composite z-score [17] | composite z-score [18] | composite z-score [19] | composite z-score [20]
1 | COc1ccc(CCNC(=O)[C@@]2(C)c3ccccc3C(=O)N(c3ccc(C)cn3)[C@H]2c2ccc(CO)cc2)cc1 | -0.561 | -0.997 | -0.171 | -0.516 | -0.859 | 0.884 | 1.34 | 1.07 (inactive) | -0.389 | -0.13 | -0.0351 | -1.39 (inactive) | -0.739 (inactive) | -1.17 (inactive) | -0.04 | -0.121 (inactive) | 0.0851 | -0.704 | -0.736 | -0.247
2 | CC(C)OC(=O)C=C1C[C@@H](c2cccc(Cl)c2)O[C@@H](c2cccc(Cl)c2)O1 | 0.614 | 0.31 | 0.0442 | 0.771 | 0.028 | 0.903 | 0.891 | -0.582 (inactive) | 0.186 | -0.189 | -0.341 | -0.338 (inactive) | -5.58 (inactive) | -0.764 (inactive) | 1.99 | -0.391 (inactive) | -0.0009 | -0.225 | -0.735 | -0.13
3 | CN(C)C(=O)[C@]1(Cc2ccccc2)N=C(c2ccc(OCCCO)cc2)O[C@@H]1c1ccccc1N=[N+]=[N-] | 0.303 | 0.746 | 0.0797 | 0.618 | 1.33 | 1.56 | 1.13 | 0.336 (inactive) | 0.532 | 0.0749 | 1.56 | -0.305 (inactive) | -0.655 (inactive) | 1.06 (inactive) | 2.84 | 0.841 (inactive) | 0.141 | 1.35 | 1.12 | 0.438
4 | [N-]=[N+]=Nc1ccccc1C[C@@]1(C(=O)N2CCCCC2)N=C(c2ccc(OCCCO)cc2)O[C@@H]1c1ccccc1N=[N+]=[N-] | 1.23 | 0.436 | 0.286 | 0.758 | 1.6 | 0.429 | 1.17 | -2.04 (inactive) | 1.14 | -0.121 | 0.919 | -1.16 (inactive) | 0.123 (inactive) | 1.18 (inactive) | 2.45 | 0.799 (inactive) | 0.605 | 0.169 | 0.884 | 0.29
5 | O=C(O)[C@H](Cc1ccccc1)n1cc(-c2ccccc2)nn1 | -0.37 | -0.104 | -0.0583 | 0.399 | 0.533 | 0.0865 | 0.871 | 1.33 (inactive) | 0.328 | -0.181 | 0.112 | 0.306 (inactive) | 0.865 (inactive) | 0.173 (inactive) | 1.03 | -0.741 (inactive) | -0.0592 | 0.197 | 0.185 | 0.119
6 | COC(=O)[C@@]1(Cc2ccc(F)cc2)[C@H]2c3cc(C(=O)N(C)C)n(Cc4cc(C)n(C)n4)c3C[C@H]2CN1C(=O)c1ccccc1 | 0.274 | 0.85 | -0.19 | 0.515 | 1.61 | 1.66 | 1.29 | 0.0894 (inactive) | 0.967 | 0.0139 | 1.02 | 0.619 (inactive) | 0.456 (inactive) | -0.109 (inactive) | 3.09 | -0.38 (inactive) | 0.629 | -0.421 | 1.01 | 0.14

Source: PubChem BioAssay
